# Test results taken from ChEMBL document CHEMBL1961873, “Compounds: GSK PKIS; Assays: Nanosyn kinase panel” (2012).
# Key:
# [1] = target: Tyrosine-protein kinase CSK (Homo sapiens) (UniProt P41240); conditions: at 1 µM;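 also: each value is an averaged inhibition reading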
# [2] = target: T1, Discoidin domain-containing receptor 2 (Homo sapiens) (UniProt Q16832); conditions: at 0.1 µM
# T1 sequence (whole entry): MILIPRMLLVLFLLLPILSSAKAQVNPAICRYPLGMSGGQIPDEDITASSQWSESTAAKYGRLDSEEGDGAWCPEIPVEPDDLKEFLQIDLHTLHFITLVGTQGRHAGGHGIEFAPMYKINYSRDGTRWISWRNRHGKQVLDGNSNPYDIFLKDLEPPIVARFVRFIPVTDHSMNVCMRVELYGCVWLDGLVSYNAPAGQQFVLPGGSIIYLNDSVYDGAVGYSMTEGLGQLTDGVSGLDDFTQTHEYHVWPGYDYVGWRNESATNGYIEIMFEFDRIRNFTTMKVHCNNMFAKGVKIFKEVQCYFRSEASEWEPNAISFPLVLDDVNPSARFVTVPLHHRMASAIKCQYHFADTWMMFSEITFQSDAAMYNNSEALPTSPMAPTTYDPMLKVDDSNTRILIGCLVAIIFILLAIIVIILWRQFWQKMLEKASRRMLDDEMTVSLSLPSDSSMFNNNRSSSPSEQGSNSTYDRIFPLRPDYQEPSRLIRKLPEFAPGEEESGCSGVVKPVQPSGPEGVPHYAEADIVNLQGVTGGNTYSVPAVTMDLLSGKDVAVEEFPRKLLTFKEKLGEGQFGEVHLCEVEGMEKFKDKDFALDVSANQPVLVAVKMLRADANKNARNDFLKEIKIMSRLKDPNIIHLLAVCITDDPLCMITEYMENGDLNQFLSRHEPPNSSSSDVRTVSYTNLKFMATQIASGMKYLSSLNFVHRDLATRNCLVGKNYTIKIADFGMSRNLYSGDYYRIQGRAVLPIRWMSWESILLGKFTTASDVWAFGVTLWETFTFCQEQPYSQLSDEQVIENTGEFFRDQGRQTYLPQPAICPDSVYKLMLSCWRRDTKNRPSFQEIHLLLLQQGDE
# [3] = target: T1, Discoidin domain-containing receptor 2 (Homo sapiens); conditions: at 1 µM
# [4] = target: Epidermal growth factor receptor (Homo sapiens) (UniProt P00533); conditions: at 0.1 µM
# [5] = target: Epidermal growth factor receptor (Homo sapiens) (UniProt P00533); conditions: at 1 µM
# [6] = test system: Epidermal growth factor receptor (Homo sapiens), P00533 [L858R]; conditions: at 0.1 µM
# [7] = test system: Epidermal growth factor receptor (Homo sapiens), P00533 [L858R]; conditions: at 1 µM
# [8] = test system: Epidermal growth factor receptor (Homo sapiens), P00533 [L861Q]; conditions: at 0.1 µM
# [9] = test system: Epidermal growth factor receptor (Homo sapiens), P00533 [L861Q]; conditions: at 1 µM
# [10] = test system: Epidermal growth factor receptor (Homo sapiens), P00533 [T790M]; conditions: at 0.1 µM
# [11] = test system: Epidermal growth factor receptor (Homo sapiens), P00533 [T790M]; conditions: at 1 µM
# [12] = test system: Epidermal growth factor receptor (Homo sapiens), P00533 [L858R,T790M]; conditions: at 0.1 µM
# [13] = test system: Epidermal growth factor receptor (Homo sapiens), P00533 [L858R,T790M]; conditions: at 1 µM
# [14] = target: Ephrin type-A receptor 2 (Homo sapiens) (UniProt P29317); conditions: at 0.1 µM
# [15] = target: Ephrin type-A receptor 2 (Homo sapiens) (UniProt P29317); conditions: at 1 µM
# [16] = target: T2, Ephrin type-A receptor 3 (Homo sapiens) (UniProt P29320); conditions: at 0.1 µM
# T2 sequence (whole entry): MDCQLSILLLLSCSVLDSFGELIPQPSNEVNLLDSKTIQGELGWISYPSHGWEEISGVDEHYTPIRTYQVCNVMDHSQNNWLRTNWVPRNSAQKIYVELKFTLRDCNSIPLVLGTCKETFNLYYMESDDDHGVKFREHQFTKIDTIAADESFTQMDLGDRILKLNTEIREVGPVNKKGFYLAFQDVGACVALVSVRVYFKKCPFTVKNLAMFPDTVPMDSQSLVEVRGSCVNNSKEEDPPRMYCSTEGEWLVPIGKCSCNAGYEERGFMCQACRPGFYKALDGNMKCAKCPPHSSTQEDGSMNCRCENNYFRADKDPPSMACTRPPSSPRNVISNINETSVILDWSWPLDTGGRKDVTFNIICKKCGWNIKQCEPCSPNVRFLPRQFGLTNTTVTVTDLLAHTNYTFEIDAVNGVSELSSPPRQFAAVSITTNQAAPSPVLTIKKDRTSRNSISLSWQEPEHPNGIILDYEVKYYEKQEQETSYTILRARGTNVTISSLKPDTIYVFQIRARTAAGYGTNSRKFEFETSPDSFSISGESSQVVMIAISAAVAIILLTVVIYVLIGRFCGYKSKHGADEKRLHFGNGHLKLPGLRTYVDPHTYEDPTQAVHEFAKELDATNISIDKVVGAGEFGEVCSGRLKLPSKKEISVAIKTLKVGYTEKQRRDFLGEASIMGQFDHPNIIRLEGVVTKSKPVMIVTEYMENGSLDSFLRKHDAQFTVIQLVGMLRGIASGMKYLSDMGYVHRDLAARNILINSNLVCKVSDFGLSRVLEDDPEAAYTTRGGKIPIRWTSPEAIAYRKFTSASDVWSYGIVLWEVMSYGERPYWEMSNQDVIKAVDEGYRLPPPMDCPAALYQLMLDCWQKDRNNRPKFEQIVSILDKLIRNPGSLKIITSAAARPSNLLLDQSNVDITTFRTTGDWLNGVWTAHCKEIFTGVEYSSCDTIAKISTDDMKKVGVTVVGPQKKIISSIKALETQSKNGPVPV
# [17] = target: T2, Ephrin type-A receptor 3 (Homo sapiens); conditions: at 1 µM
# [18] = target: Ephrin type-A receptor 4 (Homo sapiens) (UniProt P54764); conditions: at 0.1 µM
# [19] = target: Ephrin type-A receptor 4 (Homo sapiens) (UniProt P54764); conditions: at 1 µM
# [20] = target: T3, Ephrin type-B receptor 2 (Homo sapiens) (UniProt P29323); conditions: at 0.1 µM;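 also: reported as mean inhibition of EPHB2, from the GSK PKIS dataset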
# T3 sequence (whole entry): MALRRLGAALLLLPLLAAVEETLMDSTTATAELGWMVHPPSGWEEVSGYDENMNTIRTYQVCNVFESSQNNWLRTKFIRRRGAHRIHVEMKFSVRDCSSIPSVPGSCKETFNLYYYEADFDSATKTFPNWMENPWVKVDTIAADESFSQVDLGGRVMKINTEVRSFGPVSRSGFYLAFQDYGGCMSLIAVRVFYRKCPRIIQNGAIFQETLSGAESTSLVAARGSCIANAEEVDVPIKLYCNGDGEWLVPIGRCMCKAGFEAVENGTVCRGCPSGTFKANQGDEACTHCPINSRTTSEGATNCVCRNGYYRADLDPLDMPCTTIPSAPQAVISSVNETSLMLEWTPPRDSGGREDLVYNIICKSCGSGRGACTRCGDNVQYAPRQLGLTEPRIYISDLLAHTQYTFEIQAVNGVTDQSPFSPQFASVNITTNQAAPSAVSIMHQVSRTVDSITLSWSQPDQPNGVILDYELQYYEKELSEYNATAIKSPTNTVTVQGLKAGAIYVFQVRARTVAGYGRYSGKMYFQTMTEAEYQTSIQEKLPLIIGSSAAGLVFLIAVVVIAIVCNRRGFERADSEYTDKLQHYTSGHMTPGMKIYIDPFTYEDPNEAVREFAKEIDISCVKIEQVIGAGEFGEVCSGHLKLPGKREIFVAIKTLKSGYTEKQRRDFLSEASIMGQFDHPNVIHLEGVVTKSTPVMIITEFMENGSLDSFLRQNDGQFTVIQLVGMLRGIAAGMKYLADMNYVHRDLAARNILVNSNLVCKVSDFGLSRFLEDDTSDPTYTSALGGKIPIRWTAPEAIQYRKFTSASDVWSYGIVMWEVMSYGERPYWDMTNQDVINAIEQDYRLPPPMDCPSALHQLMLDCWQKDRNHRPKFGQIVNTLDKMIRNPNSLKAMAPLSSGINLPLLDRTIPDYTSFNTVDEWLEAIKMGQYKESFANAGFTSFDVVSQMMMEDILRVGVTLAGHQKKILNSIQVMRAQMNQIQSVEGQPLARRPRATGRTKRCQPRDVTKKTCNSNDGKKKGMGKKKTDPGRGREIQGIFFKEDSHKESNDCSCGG
# Chain of Tyrosine-protein kinase CSK (Homo sapiens) (P41240 2-450 limits assumed): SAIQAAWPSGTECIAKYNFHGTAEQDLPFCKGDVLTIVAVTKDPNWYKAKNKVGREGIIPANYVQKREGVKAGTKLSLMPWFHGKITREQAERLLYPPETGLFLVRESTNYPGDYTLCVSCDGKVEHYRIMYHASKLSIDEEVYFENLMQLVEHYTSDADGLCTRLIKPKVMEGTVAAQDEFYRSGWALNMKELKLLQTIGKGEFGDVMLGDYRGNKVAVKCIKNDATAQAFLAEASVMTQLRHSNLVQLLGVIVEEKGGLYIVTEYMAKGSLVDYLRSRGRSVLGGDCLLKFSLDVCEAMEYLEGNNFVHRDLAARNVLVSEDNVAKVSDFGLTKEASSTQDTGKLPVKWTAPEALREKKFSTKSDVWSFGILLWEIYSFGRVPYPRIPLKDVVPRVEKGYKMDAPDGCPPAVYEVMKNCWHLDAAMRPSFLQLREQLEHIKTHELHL
# Chain of Epidermal growth factor receptor (Homo sapiens), P00533 [L858R,T790M] (P00533 whole entry T790M/L858R, looked up): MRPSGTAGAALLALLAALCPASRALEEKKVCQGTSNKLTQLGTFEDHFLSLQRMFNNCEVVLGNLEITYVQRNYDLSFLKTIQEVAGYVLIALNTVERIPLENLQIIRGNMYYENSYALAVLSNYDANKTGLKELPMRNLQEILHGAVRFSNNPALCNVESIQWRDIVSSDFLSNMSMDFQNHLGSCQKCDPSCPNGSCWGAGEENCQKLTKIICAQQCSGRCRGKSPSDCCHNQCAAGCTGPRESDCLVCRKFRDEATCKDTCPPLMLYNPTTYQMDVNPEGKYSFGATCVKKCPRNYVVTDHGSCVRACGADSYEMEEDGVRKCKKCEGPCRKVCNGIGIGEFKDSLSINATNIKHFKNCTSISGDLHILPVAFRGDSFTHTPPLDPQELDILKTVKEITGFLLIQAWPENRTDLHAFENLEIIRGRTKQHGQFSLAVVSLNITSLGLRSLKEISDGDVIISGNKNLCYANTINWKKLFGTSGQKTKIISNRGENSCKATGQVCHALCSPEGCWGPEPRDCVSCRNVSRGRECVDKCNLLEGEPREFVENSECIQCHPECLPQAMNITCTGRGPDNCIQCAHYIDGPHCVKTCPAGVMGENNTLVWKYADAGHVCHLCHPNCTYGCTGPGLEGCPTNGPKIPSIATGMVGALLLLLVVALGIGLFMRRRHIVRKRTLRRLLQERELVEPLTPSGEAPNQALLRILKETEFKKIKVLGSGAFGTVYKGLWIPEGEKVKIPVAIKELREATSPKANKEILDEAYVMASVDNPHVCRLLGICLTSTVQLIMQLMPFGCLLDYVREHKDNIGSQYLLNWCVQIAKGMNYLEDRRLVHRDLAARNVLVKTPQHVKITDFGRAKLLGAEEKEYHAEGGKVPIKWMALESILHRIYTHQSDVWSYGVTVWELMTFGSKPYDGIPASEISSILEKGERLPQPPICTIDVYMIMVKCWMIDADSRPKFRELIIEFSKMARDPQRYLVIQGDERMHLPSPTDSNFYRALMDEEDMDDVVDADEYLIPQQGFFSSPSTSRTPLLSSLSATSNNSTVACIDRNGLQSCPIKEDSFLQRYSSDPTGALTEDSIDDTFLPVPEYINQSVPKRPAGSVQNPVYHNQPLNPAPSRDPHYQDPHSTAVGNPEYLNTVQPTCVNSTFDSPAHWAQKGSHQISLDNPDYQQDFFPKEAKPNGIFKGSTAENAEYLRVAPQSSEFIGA
# Chain of Ephrin type-A receptor 2 (Homo sapiens) (P29317 whole entry): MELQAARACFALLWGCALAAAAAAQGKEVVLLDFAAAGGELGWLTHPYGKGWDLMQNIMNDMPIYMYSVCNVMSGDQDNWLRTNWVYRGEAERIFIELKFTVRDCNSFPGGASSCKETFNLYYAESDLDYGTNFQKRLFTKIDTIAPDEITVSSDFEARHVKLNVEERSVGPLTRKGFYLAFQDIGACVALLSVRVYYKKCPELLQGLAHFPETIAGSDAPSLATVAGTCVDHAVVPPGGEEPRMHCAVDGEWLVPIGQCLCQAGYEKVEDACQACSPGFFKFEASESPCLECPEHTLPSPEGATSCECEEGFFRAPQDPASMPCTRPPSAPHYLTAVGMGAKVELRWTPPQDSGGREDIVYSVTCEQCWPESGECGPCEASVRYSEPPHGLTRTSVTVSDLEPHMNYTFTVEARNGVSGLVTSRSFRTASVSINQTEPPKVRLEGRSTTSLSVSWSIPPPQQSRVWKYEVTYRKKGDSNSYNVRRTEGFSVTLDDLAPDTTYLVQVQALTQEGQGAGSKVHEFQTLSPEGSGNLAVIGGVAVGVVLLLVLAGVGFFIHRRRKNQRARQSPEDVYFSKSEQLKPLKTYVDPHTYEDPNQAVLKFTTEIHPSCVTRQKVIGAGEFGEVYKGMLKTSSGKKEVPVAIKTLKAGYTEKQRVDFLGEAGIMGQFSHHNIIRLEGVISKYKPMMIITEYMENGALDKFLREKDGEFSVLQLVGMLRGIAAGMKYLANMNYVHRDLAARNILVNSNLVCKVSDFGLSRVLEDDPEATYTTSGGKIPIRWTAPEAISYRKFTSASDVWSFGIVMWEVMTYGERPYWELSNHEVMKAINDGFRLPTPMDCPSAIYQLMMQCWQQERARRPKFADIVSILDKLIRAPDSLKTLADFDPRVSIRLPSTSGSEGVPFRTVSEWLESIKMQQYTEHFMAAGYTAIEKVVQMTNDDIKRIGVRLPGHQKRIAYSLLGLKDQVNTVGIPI
# Chain of Ephrin type-A receptor 4 (Homo sapiens) (P54764 whole entry): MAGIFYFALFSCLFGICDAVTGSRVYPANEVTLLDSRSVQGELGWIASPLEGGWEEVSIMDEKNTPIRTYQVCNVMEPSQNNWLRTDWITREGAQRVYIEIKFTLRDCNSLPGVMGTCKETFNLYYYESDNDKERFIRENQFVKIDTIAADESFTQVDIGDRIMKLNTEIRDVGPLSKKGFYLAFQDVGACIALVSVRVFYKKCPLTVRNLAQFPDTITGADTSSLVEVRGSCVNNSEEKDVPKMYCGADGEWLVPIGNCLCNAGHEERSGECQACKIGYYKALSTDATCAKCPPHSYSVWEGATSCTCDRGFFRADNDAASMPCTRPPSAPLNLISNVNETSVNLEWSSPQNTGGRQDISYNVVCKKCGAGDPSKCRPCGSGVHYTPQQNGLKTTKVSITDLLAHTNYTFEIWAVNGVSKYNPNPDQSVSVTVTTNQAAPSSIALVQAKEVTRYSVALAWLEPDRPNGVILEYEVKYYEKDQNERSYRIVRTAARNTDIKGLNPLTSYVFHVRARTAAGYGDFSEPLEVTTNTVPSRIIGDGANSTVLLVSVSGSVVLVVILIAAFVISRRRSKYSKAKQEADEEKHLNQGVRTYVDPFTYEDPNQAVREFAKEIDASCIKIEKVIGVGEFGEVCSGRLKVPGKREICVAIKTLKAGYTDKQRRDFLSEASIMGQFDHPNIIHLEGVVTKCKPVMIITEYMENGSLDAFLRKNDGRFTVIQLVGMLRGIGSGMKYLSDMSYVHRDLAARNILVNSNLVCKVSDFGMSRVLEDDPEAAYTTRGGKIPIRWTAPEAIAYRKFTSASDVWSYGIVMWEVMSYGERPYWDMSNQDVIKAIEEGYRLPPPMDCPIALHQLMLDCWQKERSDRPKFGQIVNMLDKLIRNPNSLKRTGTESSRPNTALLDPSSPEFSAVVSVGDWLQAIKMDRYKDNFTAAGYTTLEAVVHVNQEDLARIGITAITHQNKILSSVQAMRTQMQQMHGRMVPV
# Chain of Epidermal growth factor receptor (Homo sapiens), P00533 [T790M] (P00533 whole entry T790M): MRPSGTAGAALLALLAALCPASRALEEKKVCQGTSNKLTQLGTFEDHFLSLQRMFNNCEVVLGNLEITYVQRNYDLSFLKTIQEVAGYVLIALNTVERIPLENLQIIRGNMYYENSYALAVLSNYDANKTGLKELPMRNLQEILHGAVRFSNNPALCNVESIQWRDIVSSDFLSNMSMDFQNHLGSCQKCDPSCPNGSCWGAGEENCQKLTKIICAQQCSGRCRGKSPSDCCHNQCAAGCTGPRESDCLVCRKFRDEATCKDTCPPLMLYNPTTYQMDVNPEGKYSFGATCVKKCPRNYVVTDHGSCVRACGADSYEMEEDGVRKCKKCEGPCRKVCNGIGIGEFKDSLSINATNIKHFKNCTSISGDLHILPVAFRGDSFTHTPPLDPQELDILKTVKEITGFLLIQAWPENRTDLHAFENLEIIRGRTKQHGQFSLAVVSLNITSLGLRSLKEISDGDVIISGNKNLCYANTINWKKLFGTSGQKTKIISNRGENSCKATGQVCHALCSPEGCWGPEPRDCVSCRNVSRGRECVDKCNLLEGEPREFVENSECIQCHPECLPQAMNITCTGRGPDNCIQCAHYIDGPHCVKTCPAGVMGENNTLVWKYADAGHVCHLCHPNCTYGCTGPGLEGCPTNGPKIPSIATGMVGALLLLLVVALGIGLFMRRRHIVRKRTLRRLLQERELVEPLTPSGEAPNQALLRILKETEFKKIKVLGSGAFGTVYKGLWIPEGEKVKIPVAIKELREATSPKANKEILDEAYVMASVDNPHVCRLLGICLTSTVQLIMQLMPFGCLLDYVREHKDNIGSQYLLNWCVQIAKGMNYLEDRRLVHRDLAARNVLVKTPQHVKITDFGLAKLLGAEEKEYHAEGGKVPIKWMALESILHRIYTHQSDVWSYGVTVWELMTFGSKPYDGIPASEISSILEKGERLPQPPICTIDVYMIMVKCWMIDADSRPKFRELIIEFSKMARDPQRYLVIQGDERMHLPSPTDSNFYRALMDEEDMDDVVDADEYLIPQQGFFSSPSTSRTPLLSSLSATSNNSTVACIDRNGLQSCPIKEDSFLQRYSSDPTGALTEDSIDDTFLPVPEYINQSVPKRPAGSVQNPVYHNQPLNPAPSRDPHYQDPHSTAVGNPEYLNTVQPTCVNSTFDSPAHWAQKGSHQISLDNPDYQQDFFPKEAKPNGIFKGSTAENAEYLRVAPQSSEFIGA
Structure (SMILES),inhibition [1] [%],inhibition [2] [%],inhibition [3] [%],inhibition [4] [%],inhibition [5] [%],inhibition [6] [%],inhibition [7] [%],inhibition [8] [%],inhibition [9] [%],inhibition [10] [%],inhibition [11] [%],inhibition [12] [%],inhibition [13] [%],inhibition [14] [%],inhibition [15] [%],inhibition [16] [%],inhibition [17] [%],inhibition [18] [%],inhibition [19] [%],inhibition [20] [%]
CN1CCC(C(=O)Nc2n[nH]c3nnc(-c4ccccc4)cc23)CC1,6.5,0.55,1,10.2,7.57,1.7,3.79,2.96,6.37,1.89,4.1,-2.57,4.67,1.84,2.09,4.03,2.66,8.03,8.45,4.92
O=C(Nc1n[nH]c2nc(-c3ccco3)c(Br)cc12)C1CC1,4.14,0.37,2.85,2.5,5.12,3.62,0.54,0.96,1.89,1.4,-0.71,5.44,0.25,1.53,1.29,6.55,4.24,7.41,2.95,7.31
CCCN1CCC=C(c2ccc(Nc3nc(Nc4ccccc4C(N)=O)c4cc[nH]c4n3)c(C)c2)C1,1.79,1.12,3.26,3.3,8.18,0.06,9.35,1.44,6.61,2.92,25.1,7.32,51.6,1.69,-0.07,3.53,2.81,5.85,10.8,8.59
CCn1c(-c2nonc2N)nc2ccncc21,-5.08,0.25,0.08,0.86,2.64,-3.87,-4.06,0.79,-0.98,-0.65,0.29,-1.07,-0.45,1.93,1.77,0.73,-0.12,5.04,-7.03,-0.84
NS(=O)(=O)c1cccc(-c2ccc3c(NC(=O)C4CC4)n[nH]c3c2)c1,-3.46,-0.11,-9.65,0.04,0.71,-0.88,-2.32,1.67,-0.49,-1.44,-1.45,-1.29,3.22,-4.33,-3.03,-5.8,-2.02,-5.25,-5.49,-1.84
Nc1nc(-c2ccccn2)c(-c2ccc3ncccc3n2)s1,4.7,3.14,-1.29,1.32,1.23,3.43,2.31,1.79,4.31,1.91,1.67,2.24,1.13,0.85,0.89,2.58,3.28,7.9,8.8,5.32
CN(C)c1cc2c(Nc3ccc4nc(Cc5ccccc5)[nH]c4c3)ncnc2cn1,55.3,3.16,7.23,66.6,77.6,16.1,48.1,27.3,40.3,3.48,6.78,3.54,7,2.13,2.37,7.81,5.67,11.6,15.2,9.32
CCn1c(-c2nonc2N)nc2cncc(C(=O)N3CC[C@H](N)C3)c21,5.06,1.43,1.61,0.8,2.64,3.22,5.35,3.58,4.5,2.65,3.15,1.56,1.95,-0.29,-0.49,4.99,5.74,9.5,10,5.01
CS(=O)(=O)CCNCc1ccc(-c2ccc3ncnc(Nc4ccc(OCc5ccccc5)c(Cl)c4)c3c2)o1,5.6,3.48,9.08,82.5,85.6,61.7,93.6,52.9,87.6,2.68,17.8,-1.01,2.45,-2.92,-2.31,-2.51,1.66,1.26,9.95,5.36
[O-][S+]1CCN(Cc2ccc(-c3ccc4ncnc(Nc5ccc(OCc6ccccc6)c(F)c5)c4c3)o2)CC1,-3.52,0.34,0.62,84.1,90.7,42.6,84.9,39.7,68.6,4.05,10.7,3.03,0.99,0.8,-0.21,4.64,4.32,4.58,-1.51,4.14
